Screens as filed in PubChem BioAssay.
Sm TGR block: S. mansoni TGR enzyme inhibition. Q962Y6. purified TGR, DTNB reduction, TNB absorbance 405 nm. Potency, µM (highest dose often 114 µM), most hits filed as inhibitors. actives 3% (n = 360,000). AID 485364; further: nearly all actives have a fitted effect of over 60% in size
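First, TGR (20 nM dispensed) and NADPH were mixed with compound. Second, a 15 min room-temperature incubation followed. Third, further NADPH and then DTNB were added to start the reaction. Finally, TNB absorbance was monitored kinetically.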
SARS PLpro yeast: SARS-CoV PLP inhibition in yeast. Potency, µM (highest dose often 32.9 µM), usual class: activators. AID 485353. S. cerevisiae expressing SARS-CoV PLpro, growth rescue. actives 0.19% (n = 330,000); calls by dose curve; further: nearly all actives have a fitted effect of over 55% in size
AmpC inh detg: inhibitors of E. coli AmpC beta-lactamase with detergent | Potency, µM (highest dose often 114 µM), actives largely listed as inhibitors | P00811 | AmpC hydrolysis of nitrocefin, absorbance 480 nm, 0.01% Triton | AID 485294 | actives 0.041% (n = 370,000); further: nearly all actives have a fitted effect of over 25% in size
Target sequence (P00811 whole entry, looked up): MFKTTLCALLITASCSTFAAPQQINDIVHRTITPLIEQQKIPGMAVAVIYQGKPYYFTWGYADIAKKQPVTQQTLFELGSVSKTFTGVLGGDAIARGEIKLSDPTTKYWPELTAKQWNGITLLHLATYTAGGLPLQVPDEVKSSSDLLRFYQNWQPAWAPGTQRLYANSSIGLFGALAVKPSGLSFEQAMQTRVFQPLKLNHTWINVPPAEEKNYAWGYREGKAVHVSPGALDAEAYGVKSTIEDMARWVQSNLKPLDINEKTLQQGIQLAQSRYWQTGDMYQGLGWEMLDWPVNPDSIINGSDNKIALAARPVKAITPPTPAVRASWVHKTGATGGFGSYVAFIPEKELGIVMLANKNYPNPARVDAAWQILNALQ
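AmpC (5.3 nM in the dispensed reagent) in 20 mM phosphate pH 7.0 with 0.01% (detergent screen) or 0.0001% Triton X-100 was preincubated with compounds for 15 min at room temperature. Nitrocefin was then added from an 800 uM solution, and hydrolysis was followed at 480 nm.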
AmpC inh no detg: blocks E. coli AmpC beta-lactamase in detergent-free assay | Potency, µM (series often up to 57.1 µM), most hits filed as inhibitors | AID 485341 | P00811 | actives 0.52% (n = 330,000) | AmpC nitrocefin hydrolysis, absorbance 480 nm, 0.0001% Triton; further: nearly all actives have a fitted effect of over 20% in size
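20 mM phosphate pH 7.0 + 0.01% (detergent screen) or 0.0001% Triton X-100; 5.3 nM AmpC reagent; cpd preinc 15 min RT; nitrocefin (800 uM stock) to start; A480 q20 s × 4 min; Activity was normalised to no-enzyme and no-compound control wells.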
Pf growth 48h: P. falciparum growth inhibition at 48 hours (one generation). actives 5.9% (n = 310,000). Potency, µM (highest dose often 28.7 µM), most hits filed as inhibitors. P. falciparum luciferase growth in erythrocytes, 48 h
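In quantitative HTS format, infected erythrocytes bearing luciferase-reporter parasites were treated for a single generation at 37 C. Luminescence after adding detection reagent served as the growth measure.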
Pf growth 96h: inhibits malaria parasite growth, 96 h; P. falciparum luciferase reporter growth, 96 h; Potency, µM (top dose mostly 28.7 µM), usual class: inhibitors; actives 6.9% (n = 320,000)
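Cell-based qHTS: luciferase-tagged P. falciparum in erythrocytes (2% hematocrit, 0.05% parasitemia final) incubated with compounds for 96 hours, 37 C, 5% CO2; luciferase detection reagent then added and luminescence measured.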
Of the large screens only hits and unclear results are named; the others gave an inactive call. Shown are actives, neighbours in structure and some others; about 12% of the full set was active somewhere. Unless noted, the call rests on the fitted dose curve; in most records, active means well fitted curve in the direction sought with a large enough effect; inconclusive means small, poorly fitted or top-dose-only effect, or another doubt; inactive means no such curve, though single readings can be large; an effect the other way counts as inactive or inconclusive.

C=CCn1c(SCCCc2ccccc2)nc2c1c(=O)[nH]c(=O)n2C	Pf growth 48h inconclusive, Pf growth 96h 4.1µM
O=C1C(Cl)=C(Nc2ccc(O)cc2)C(=O)c2ccccc21	Sm TGR block 2.2µM, Pf growth 48h inconclusive
O=C(O)/C=C/c1ccc(O)c(O)c1	Sm TGR block inconclusive
CCOc1ccc(-n2c(=O)c3c(C)c(C)sc3n(CC(=O)c3ccccc3)c2=O)cc1	none (no result: SARS PLpro yeast, AmpC inh no detg, Pf growth 48h, Pf growth 96h)
COc1ccccc1Cn1c(C2CC(=O)N(c3ccccc3OC)C2)nc2ccccc21 (centres undefined)	none (no result: SARS PLpro yeast, AmpC inh no detg, Pf growth 48h, Pf growth 96h)
O=C(NCc1ccco1)C1CCN(S(=O)(=O)c2cccc([N+](=O)[O-])c2)CC1	Pf growth 48h 9.3µM
COc1cc(/C=C2\C(=O)ON=C2c2ccccc2)cc(OC)c1OC	Sm TGR block 8.9µM, Pf growth 96h inconclusive
COc1cccc(-c2nnc(SCc3ccc(C#N)cc3)n2Cc2ccco2)c1	Sm TGR block 40µM, Pf growth 48h inconclusive
Cc1c(CNCCc2ccc(Cl)cc2)c(C(=O)O)c(C)n1-c1ccccc1	Sm TGR block 11µM, Pf growth 96h 12µM
COC(=O)c1cc(NC(=O)c2nn(C)c3c2CSc2ccccc2-3)cc(C(=O)OC)c1	none (no result: SARS PLpro yeast, AmpC inh no detg, Pf growth 48h, Pf growth 96h)
CCSCc1nnc(SCC(=O)Nc2ccc(F)cc2)n1CC	Pf growth 96h 12µM
COc1cc2c(cc1OC)N1C(=O)CC(OCC(=O)O)C3C4CC5(CCN5C(=O)C4=O)C2C31 (centres undefined)	Pf growth 48h 12µM
CC(=O)N1CCc2cc(S(=O)(=O)NC(CC(C)C)C(=O)N3CCCC3)ccc21 (centres undefined)	Pf growth 96h 11.7µM
C=CCNC(=O)c1ccc(CN(c2ccc(OCC)cc2)S(=O)(=O)c2ccc(C)cc2)cc1	Pf growth 48h 7.38µM
COc1cccc(N2CC(C(=O)NNC(=O)c3ccc(Cl)cc3)CC2=O)c1 (centres undefined)	Pf growth 96h 5.86µM
CCCSc1ncc(Cl)c(C(=O)N2CCN(c3cccc(Cl)c3)CC2)n1	none (no result: SARS PLpro yeast, AmpC inh no detg, Pf growth 48h, Pf growth 96h)
NS(=O)(=O)c1ccc(NC(=O)COC(=O)c2ccc([N+](=O)[O-])s2)cc1	Sm TGR block 25µM
CCCCn1c(N)c(N(CCOC)C(=O)CN(C)CC(=O)Nc2ccc(Cl)c(Cl)c2)c(=O)[nH]c1=O	none (no result: Sm TGR block, AmpC inh detg, Pf growth 48h, Pf growth 96h)
COc1ccccc1NC(=O)C(=O)NCC(c1ccco1)N1CCc2ccccc2C1 (centres undefined)	AmpC inh detg inconclusive, Pf growth 48h 5.22µM, Pf growth 96h inconclusive
Cc1cccc(C)c1NC(=S)N=Nc1c(O)n(C)c2ccc(S(=O)(=O)N3CCOCC3)cc12	Pf growth 48h inconclusive, Pf growth 96h inconclusive
COc1cc(C(=O)Nc2ccc(S(=O)(=O)Nc3cc(C)on3)cc2)cc(OC)c1OC	AmpC inh detg inconclusive
CC(C)C(=O)Nc1cccc(C(=O)Nc2ccc(S(=O)(=O)Nc3nccs3)cc2)c1	AmpC inh detg inconclusive
CC12CCC(C(=O)N(CSC(=S)N/N=C\c3ccccc3O)C1=O)C2(C)C (centres undefined)	Sm TGR block 20µM, Pf growth 48h 10µM, Pf growth 96h inconclusive
Fc1ccc(-c2nc3cnccn3c2NC2CCCC2)cc1	none
NS(=O)(=O)c1ccc(CCNC(=O)/C=C/c2cccc([N+](=O)[O-])c2)cc1	none (no result: Sm TGR block)
Cc1cccc(NS(=O)(=O)c2cccc(C(=O)NCC3(N4CCCCC4)CCCCC3)c2)c1	Pf growth 48h 6.57µM, Pf growth 96h 8.28µM
O=C1CSC(=S)N1/N=C/c1cccnc1	Sm TGR block 6.31µM
COc1cccc(N2CC(C(=O)NC3CCCCC3)CC2=O)c1 (centres undefined)	AmpC inh detg inconclusive (no result: Pf growth 96h)
CCC(C(=O)OCC(=O)N1CCN(S(=O)(=O)c2ccc(C)cc2C)CC1)c1ccccc1 (centres undefined)	Pf growth 48h 13µM, Pf growth 96h 9.3µM
O=C1NNC(c2ccccc2)=N/C1=C\c1ccco1	Sm TGR block 20µM
CCOc1ccccc1-n1nnc(-c2nc(-c3ccccc3)no2)c1N	none (no result: SARS PLpro yeast, AmpC inh no detg, Pf growth 48h, Pf growth 96h)
CCCOc1ccc(C(=O)NNC(=S)NC(=O)c2ccccc2)cc1	Pf growth 48h 10.4µM, Pf growth 96h 3.29µM
O=c1c2ccccc2nc2c3ccccc3c3nncn3n12	AmpC inh detg inconclusive, Pf growth 96h inconclusive
COc1ccc(C(CNC(=O)c2cccc(Br)c2)N2CCCC2)cc1 (centres undefined)	Pf growth 96h inconclusive (no result: Pf growth 48h)
CC(=O)NCCCNc1ccc([N+](=O)[O-])cc1	none
Cc1oc(/N=C/c2ccccc2O)c(C#N)c1C	none
COc1ccc(Br)cc1/C=N/N1C(=O)CSC1=S	AmpC inh detg inconclusive, AmpC inh no detg 28.2µM, Pf growth 96h inconclusive
Cn1c2ccccc2c(=O)c2cc(C#Cc3ccsc3)ccc21	Sm TGR block inconclusive, Pf growth 96h inconclusive
Cc1cccc(-c2nc3c(cnn3-c3ccccc3)c(=O)n2-c2cccc(Cl)c2)c1	none (no result: SARS PLpro yeast, AmpC inh no detg, Pf growth 48h, Pf growth 96h)
Cc1cccc(NS(=O)(=O)c2cccc(C(=O)NCC(c3ccco3)N3CCCCC3)c2)c1 (centres undefined)	AmpC inh detg inconclusive, Pf growth 48h inconclusive, Pf growth 96h 14.7µM (no result: SARS PLpro yeast)
CC(=O)Oc1ccc(C(=C2CCCCC2)c2ccc(OC(C)=O)cc2)cc1	none (no result: Sm TGR block, SARS PLpro yeast, AmpC inh detg, AmpC inh no detg)
CC(C)/C=N/Nc1nc(-c2ccc(Br)cc2)cs1	AmpC inh detg inconclusive
O=C(CCc1ccc(S(=O)(=O)NCCc2ccccc2)cc1)NCc1ccco1	Sm TGR block 45µM
C=CCn1c(CCNC(=O)c2cccs2)nnc1SCC(=O)Nc1cccc(C(C)=O)c1	AmpC inh detg inconclusive, Pf growth 96h 9.3µM
COc1cc(Nc2nc3c(S(=O)(=O)c4ccc(C)c(C)c4)nnn3c3ccsc23)cc(OC)c1	none (no result: SARS PLpro yeast, AmpC inh no detg, Pf growth 48h, Pf growth 96h)
Cn1c(=O)c(C(=O)COC(=O)c2cc(-c3ccco3)nc3ccccc23)c(N)n(Cc2ccccc2)c1=O	Sm TGR block 3.16µM, Pf growth 48h 5.22µM, Pf growth 96h 6.57µM
COc1ccc(S(=O)(=O)N(CC(=O)NCc2ccccn2)c2ccc(Cl)cc2)cc1	Pf growth 48h 10µM
Cc1cc(NC(=O)c2ccc([N+](=O)[O-])o2)ccc1NC(=O)c1ccco1	Sm TGR block inconclusive, Pf growth 48h 8.28µM
CCOc1ccc(C2c3c(oc4ccccc4c3=O)C(=O)N2CCCN2CCOCC2)cc1 (centres undefined)	Sm TGR block 35.5µM, AmpC inh detg inconclusive, Pf growth 48h inconclusive (no result: Pf growth 96h)
COc1cc(NC(C)CCCN)c2ncccc2c1Oc1ccccc1 (centres undefined)	Pf growth 48h inconclusive, Pf growth 96h 2.08µM
COc1cc2c(c(OC)c1OC)-c1c(cc3c(c1OC)OCO3)[C@@H](OC(C)=O)[C@H](C)[C@H](C)C2	Pf growth 48h 13µM, Pf growth 96h 10µM
